Screens as filed in PubChem.
Most compounds without a hit are left out; they make up all but 11% or so of the library.
RORg inh: inhibitors of mouse ROR gamma transcriptional activity. P51450. Drosophila S2 Gal4-RORgamma UAS-luciferase reporter, 20 h. Potency, µM (top dose mostly 53.6 µM), for inactives: at the highest dose activity change, negative = inhibition, usual class: inhibitors. 310,000 tested, 5.4% active. AID 2551; also: potency is read from the fitted curve at half-maximal effect; % is scaled to controls: 0 for no effect and ±100 for the full control effect; nearly all actives have a fitted effect of over 60% in size
Target sequence (P51450 whole entry, looked up, the tested form may be a part): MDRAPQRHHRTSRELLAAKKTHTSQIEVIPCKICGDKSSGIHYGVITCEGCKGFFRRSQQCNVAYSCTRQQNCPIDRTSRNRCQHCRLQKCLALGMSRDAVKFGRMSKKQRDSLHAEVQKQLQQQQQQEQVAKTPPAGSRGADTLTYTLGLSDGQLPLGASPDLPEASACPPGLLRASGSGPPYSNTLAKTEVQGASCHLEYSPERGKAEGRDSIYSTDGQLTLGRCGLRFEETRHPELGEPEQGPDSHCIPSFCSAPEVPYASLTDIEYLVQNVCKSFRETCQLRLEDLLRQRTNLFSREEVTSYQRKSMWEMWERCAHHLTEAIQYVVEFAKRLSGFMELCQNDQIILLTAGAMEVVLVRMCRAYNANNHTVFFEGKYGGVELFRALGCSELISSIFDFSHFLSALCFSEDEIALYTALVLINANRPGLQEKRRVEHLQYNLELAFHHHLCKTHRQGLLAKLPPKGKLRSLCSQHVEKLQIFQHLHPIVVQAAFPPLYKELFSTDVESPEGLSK
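Luminescence from a UAS-regulated Photinus luciferase reporter in stably transfected Drosophila Schneider cells is measured; decreased signal marks ROR gamma inhibition. Fusion expression is induced by 700 uM copper sulfate for 20 hr.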
MCF10A rerep: DNA re-replication induction in MCF 10a cells; Potency, µM (top dose mostly 46.1 µM), without a hit: top-dose activity, positive = re-replication, usual class: activators; AID 624296; MCF 10A DNA re-replication, Hoechst nuclear intensity, 48 h; 350,000 tested, 2.9% active; also: potency is read from the fitted curve at half-maximal effect; % of control where 0% means no effect; nearly all actives have a fitted effect of over 50% in size
SW480 rerep: induces DNA re-replication in SW480 colon adenocarcinoma cells; AID 624297; SW480 DNA re-replication, Hoechst DNA content imaging, 48 h; Potency, µM (top dose mostly 46.1 µM), without a hit: top-dose re-replication activation, actives largely listed as activators; 340,000 tested, 1.8% active; also: potency is read from the fitted curve at half-maximal effect; % of control where 0% means no effect; nearly all actives have a fitted effect of over 55% in size
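Quantitative HTS format with DMSO vehicle controls; 48 hr drug incubation at 37 C, then 40 min Hoechst staining and scanning imager measurement at 405 nm excitation.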
VP16 counter: counter-screen for ROR gamma inhibitors: Gal4-VP16 reporter; AID 2546; Drosophila S2 Gal4-VP16 UAS-luciferase, luminescence, 20 h; 310,000 tested, 3.5% active; Potency, µM (highest dose often 53.6 µM), inactives show top-dose activity, negative = inhibition, actives largely listed as inhibitors;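 also: Gal4-VP16 expression switched on by copper sulfate through the metallothionein promoter; potency is read from the fitted curve at half-maximal effect; % is scaled to controls: 0 for no effect and ±100 for the full control effect; nearly all actives have a fitted effect of over 50% in size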
IL-1B inflam inh: inflammasome signaling inhibition, IL-1 beta readout; activity change, % at 57.5 µM; AID 743279; THP-1 LPS/ATP IL-1B secretion, AlphaLISA, 16 h; hits give low values; 360,000 tested, 4.7% active; in the data active = activity change below about -50%; inconclusive = mostly about -30% to -49%; also: % is scaled to controls: 0 for no effect and ±100 for the full control effect
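Secreted IL-1B measured by AlphaLISA bead assay after 16 h compound exposure of THP-1 cells; compounds (final up to 57.5 uM) added 1 h before LPS (250 ng/mL) and ATP (1.25 mM) stimulation; lower signal means less secretion.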
Numbers without * were called inactive; ? = inconclusive; / = no result given; [ ] = remark or other dose. Unless noted, calls follow the shape of the dose curve; as a rule, active = well fitted curve in the direction sought with a large enough effect; inconclusive = small, poorly fitted or top-dose-only effect, or another doubt; inactive = no such curve, though single readings can be large; an effect the other way counts as inactive or inconclusive.

SMILES	RORg inh	MCF10A rerep	SW480 rerep	VP16 counter	IL-1B inflam inh
CCOC(=O)NC(=S)Nc1cccc(C)n1	/	/	/	/	-6
C#CCCCO/N=C1/[C@H]2O[C@@H]2[C@@H](O)[C@H]2[C@H]1CCn1c(=O)n(-c3ccccc3)c(=O)n12	-5%[10 µM]	/	/	13%[10 µM]	/
CCC(C)c1ccc(NC(=S)Nc2ccc(OC)cc2C)cc1 (stereo unspecified)	4%	?	2%	?	0
O=C(NCC(c1cccnc1)N1CCN(c2ccc(F)cc2)CC1)OCc1ccccc1 (stereo unspecified)	13µM*	4%	4%	?	-17
Cc1cccc2[nH]c3c(N4CC=C(c5ccc(F)cc5)CC4)ncnc3c12	-11%	?	5%	?	-92*
Cc1ccc(-c2cc(C(=O)Nc3ccc(S(=O)(=O)N4CC(C)OC(C)C4)cc3)[nH]n2)c(O)c1 (stereo unspecified)	-22%	8%	-75%	?	-22
CCN(CC)CCNC(=O)C(Cl)=C1C(Cl)=C(Cl)C(Cl)=C1Cl	/	10µM*	12µM*	/	-100*
[O-][N+](=Nc1ccccc1)c1ccccc1	33%	2%	1%	13%	/
COCCN(C(=S)Nc1cccc(C)c1)C(C)c1cccs1 (stereo unspecified)	11µM*	-2%	0%	?	-12
COc1ccc(NC(=O)c2c(Cl)n(C)c3ccccc23)cc1	4%	16µM*	?	3%	18
Cc1ccc2nc(N3CCN(CCO)CC3)nc(-c3ccccc3)c2c1	-29%	3.7µM*	12µM*	-12%	?
CCc1c(C)sc(NC(=S)N2CCN(CC)CC2)c1C(=O)OC	-6%	6%	-5%	-14%	-56*
Cc1cc(/C=N/NC(=O)c2cccc([N+](=O)[O-])c2)c(C)n1-c1ccc(Cl)cc1Cl	1.8µM*	?	2%[9.22 µM]	6.3µM*	-61*
Cc1cccc(N2C(=O)C(Oc3ccc(Cl)cc3Cl)C2C(=O)O)c1C (stereo unspecified)	7%	1%	-5%	?	15
Cc1ccc(NC(=O)CSc2nnnn2-c2ccc3c(c2)OCO3)cc1C	1%	16µM*	?	-3%	-17
c1cncc(CNc2ncncc2-c2ccoc2)c1	-11%	/	/	-1%	/
COc1ccc(CNC(=O)C2CCN(S(=O)(=O)N3CCC(C)CC3)CC2)c(OC)c1	/	/	/	/	-4
Cn1c(=O)c2cc(NC(=S)NC3CC3)ccc2n1Cc1cccc(C(F)(F)F)c1	/	/	/	/	34
CCN(CC)CCn1c(=S)[nH]c2ccc(Cl)cc2c1=O	?	19%	29%	?	-10
CCN(CC)CCN(C(=O)c1ccc2c(c1)OCCO2)c1nc2ccc(C)cc2s1	-4%	3%	5%	-1%	-51*
O=C1C(=NO)C(c2ccccc2)Oc2ccccc21 (stereo unspecified)	/	?	3%	/	-90*
CCCCOc1ccc(N(CC(=O)NCc2ccccc2)C(=O)c2csnn2)cc1	38%	?	2%	19%	-9
CCCCCCOC(=O)C(C#N)c1nc2ccccc2nc1N1CCN(C)CC1 (stereo unspecified)	15%	?	?	-8%	-25
COc1ccc(S(=O)(=O)N2CCN(Cc3ccc(Cl)cc3)CC2)cc1	1%[0.365 µM]	?	?	/	-65*
CCN(CC)C(=O)C1=C(C)N(Cc2ccccc2)C(=O)C(CC(=O)NCCCN(C)C)C1 (stereo unspecified)	/	/	/	/	25
CCC(C)NC(=O)COC(=O)c1oc2ccccc2c1CSc1ccc(Cl)cc1 (stereo unspecified)	32%	-1%	0.92µM*	-3%	16
Nc1ncnc2c1ncn2[C@@H]1O[C@H](C(=O)N2CCN(CC(=O)Nc3cccc4c3CNC4=O)CC2)[C@@H](O)[C@H]1O	-13%	/	/	-1%	/
CC(=O)c1cccc(NC(=O)C2Cc3c(-c4ccco4)ccnc3O2)c1 (stereo unspecified)	/	/	/	/	0
CCOc1ccc(S(=O)(=O)N2CCN(CC(O)COc3cccc([N+](=O)[O-])c3)CC2)cc1 (stereo unspecified)	34%	0%	-1%	5%	?
COc1ccccc1NC(=S)N(Cc1ccco1)Cc1cc2cc(C)c(C)cc2[nH]c1=O	-3%	2.1µM*	5.8µM*	?	-54*
